Assay results taken from paper PMC7862700, “An all-to-all approach to the identification of sequence-specific readers for epigenetic DNA modifications on cytosine”.

Assays:
Experiment in all cases: DAPPL (digital affinity profiling via proximity ligation, sequencing); 10 mM Tris-HCl pH 7.5, 50 mM NaCl, 1 mM DTT, 4% glycerol, room temperature, 30 min; GST-TFs on glutathione beads, 16-mer random dsDNA library, 0.1% formaldehyde crosslink after washing; high values mean tight binding
Settings in all cases: protein: recombinant; tags: N-terminal GST; dsDNA, one strand shown
FLI1 = target: T1, FLI1 (Homo sapiens, UniProt Q01543 1-452)
T1 sequence: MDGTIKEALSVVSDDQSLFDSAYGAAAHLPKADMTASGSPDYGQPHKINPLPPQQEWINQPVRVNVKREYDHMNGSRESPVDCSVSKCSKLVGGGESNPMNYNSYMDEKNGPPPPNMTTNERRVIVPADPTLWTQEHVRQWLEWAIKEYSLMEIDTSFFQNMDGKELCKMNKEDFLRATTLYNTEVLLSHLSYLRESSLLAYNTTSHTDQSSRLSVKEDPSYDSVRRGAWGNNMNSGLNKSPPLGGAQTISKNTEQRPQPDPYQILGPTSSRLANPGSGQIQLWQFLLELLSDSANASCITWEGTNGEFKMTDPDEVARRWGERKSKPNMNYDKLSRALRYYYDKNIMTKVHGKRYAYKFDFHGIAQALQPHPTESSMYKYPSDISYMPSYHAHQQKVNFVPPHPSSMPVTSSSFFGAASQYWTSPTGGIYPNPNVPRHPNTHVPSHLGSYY
Outline: (§1)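 Binding signal is given per hexamer as its read frequency for a factor divided by its frequency in the tag-only sample. GST-fused human transcription factors were expressed in yeast, captured on glutathione beads, barcoded with DNA and pooled with that sample, then incubated with 200 nmole of a 16-mer random double-stranded DNA library in Tris/NaCl/DTT/glycerol buffer for 30 min at room temperature. The pools were then washed, crosslinked, proximity-ligated, amplified by PCR and sequenced on an Illumina NextSeq500.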

ELK1 = target: T2, ELK1 (Homo sapiens, UniProt P19419 1-428)
T2 sequence: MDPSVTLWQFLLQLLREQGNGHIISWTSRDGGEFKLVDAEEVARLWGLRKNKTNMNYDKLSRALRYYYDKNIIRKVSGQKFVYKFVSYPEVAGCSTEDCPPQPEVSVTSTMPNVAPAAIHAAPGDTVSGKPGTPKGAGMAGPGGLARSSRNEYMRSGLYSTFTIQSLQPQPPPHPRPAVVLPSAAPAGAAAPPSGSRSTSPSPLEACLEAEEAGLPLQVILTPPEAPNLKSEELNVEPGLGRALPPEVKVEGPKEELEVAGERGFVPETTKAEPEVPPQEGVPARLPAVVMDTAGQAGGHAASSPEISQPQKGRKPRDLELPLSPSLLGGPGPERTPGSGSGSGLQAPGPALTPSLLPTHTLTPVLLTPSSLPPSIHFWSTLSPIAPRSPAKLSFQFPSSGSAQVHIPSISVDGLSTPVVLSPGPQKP
Outline: as §1

GABPA = target: T3, GABPA (Homo sapiens, UniProt Q06546 1-454)
T3 sequence: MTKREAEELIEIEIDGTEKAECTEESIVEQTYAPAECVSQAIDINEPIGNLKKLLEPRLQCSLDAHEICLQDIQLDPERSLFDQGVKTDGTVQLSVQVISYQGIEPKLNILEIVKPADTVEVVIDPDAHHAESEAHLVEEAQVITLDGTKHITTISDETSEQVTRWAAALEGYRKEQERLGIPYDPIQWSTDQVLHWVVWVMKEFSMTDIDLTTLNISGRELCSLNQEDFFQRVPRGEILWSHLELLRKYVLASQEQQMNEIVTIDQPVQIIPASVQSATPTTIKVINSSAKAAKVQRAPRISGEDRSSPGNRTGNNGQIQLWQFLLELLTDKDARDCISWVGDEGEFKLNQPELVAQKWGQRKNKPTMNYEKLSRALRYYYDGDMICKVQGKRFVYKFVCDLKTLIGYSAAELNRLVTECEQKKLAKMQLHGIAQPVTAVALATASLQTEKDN
Outline: as §1

ERG = target: T4, ERG (Homo sapiens, UniProt P11308 1-479)
T4 sequence: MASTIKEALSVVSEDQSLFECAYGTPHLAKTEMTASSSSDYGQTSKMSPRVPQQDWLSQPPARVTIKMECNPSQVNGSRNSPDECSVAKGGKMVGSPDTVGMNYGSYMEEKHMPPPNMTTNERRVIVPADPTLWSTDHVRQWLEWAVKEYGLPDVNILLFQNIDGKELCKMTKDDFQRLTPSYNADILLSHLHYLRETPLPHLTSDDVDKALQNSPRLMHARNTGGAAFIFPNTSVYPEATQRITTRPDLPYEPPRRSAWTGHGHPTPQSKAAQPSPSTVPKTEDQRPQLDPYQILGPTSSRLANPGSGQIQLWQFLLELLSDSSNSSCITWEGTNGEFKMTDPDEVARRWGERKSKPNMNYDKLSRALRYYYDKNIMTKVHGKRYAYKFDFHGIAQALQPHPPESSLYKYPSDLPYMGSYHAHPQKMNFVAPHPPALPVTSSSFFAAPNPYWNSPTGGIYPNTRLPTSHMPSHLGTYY
Outline: as §1

ELF1 = ELF1 (Homo sapiens, UniProt P32519 1-619)
Sequence of ELF1 (P32519 whole entry): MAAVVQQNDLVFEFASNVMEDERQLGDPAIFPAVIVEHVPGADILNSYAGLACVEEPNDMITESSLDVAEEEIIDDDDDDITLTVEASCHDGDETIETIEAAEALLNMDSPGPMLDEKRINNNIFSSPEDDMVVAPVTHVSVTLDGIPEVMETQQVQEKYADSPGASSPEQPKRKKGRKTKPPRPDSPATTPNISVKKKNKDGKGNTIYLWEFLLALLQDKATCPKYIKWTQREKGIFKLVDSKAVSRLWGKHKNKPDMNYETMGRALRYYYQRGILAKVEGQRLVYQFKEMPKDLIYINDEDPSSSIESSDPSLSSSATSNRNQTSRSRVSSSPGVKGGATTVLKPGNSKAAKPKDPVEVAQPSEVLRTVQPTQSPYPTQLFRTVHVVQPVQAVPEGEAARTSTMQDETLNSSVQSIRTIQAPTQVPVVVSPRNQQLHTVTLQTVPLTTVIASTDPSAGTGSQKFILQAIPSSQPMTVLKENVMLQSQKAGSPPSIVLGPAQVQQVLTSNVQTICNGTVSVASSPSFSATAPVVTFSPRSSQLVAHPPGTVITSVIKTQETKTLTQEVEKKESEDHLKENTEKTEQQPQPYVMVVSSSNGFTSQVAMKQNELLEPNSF
Outline: as §1

EHF = target: T5, EHF (Homo sapiens, UniProt Q9NZC4 1-300)
T5 sequence: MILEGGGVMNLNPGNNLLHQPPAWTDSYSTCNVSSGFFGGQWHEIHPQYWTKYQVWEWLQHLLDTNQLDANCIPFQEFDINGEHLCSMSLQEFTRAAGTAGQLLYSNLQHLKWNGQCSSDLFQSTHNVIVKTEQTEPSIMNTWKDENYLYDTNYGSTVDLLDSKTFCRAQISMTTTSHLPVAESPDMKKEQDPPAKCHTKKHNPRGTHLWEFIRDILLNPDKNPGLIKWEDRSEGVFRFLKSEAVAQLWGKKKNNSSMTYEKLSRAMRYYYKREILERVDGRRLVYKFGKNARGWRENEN
Outline: as §1

SPI1 = SPI1 (Homo sapiens, UniProt P17947 1-270)
Outline: as §1

SPIB = SPIB (Homo sapiens, UniProt Q01892 1-262)
Sequence of SPIB (Q01892 whole entry): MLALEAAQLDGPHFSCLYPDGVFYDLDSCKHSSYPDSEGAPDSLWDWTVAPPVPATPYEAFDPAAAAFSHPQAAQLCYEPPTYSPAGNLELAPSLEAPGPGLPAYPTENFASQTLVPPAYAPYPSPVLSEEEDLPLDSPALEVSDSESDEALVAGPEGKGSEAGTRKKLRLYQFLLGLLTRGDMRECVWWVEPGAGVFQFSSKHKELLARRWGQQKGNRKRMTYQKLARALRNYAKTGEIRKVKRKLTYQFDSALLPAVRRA
Outline: as §1

ELK3 = target: T6, ELK3 (Homo sapiens, UniProt P41970 1-407)
T6 sequence: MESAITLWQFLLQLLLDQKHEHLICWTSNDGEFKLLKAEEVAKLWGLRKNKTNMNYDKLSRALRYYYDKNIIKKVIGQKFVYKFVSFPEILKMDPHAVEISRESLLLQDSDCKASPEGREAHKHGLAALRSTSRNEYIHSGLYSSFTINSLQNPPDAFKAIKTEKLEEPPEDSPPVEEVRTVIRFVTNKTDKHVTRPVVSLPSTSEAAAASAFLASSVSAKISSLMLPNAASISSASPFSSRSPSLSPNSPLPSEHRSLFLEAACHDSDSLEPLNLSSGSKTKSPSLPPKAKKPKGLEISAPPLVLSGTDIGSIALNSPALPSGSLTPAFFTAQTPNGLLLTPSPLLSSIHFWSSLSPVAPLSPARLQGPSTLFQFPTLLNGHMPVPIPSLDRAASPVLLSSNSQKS
Outline: as §1

FEV = target: T7, FEV (Homo sapiens, UniProt Q99581 1-238)
T7 sequence: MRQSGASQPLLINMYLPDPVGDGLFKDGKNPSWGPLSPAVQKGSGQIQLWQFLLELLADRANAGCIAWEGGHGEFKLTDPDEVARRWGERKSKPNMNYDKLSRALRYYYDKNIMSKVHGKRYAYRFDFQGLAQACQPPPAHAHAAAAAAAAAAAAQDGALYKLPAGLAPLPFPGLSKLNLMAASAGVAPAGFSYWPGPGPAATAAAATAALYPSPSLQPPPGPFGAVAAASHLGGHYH
Outline: as §1

ETV5 = ETV5 (Homo sapiens, UniProt P41161 1-510)
Sequence of ETV5 (P41161 whole entry): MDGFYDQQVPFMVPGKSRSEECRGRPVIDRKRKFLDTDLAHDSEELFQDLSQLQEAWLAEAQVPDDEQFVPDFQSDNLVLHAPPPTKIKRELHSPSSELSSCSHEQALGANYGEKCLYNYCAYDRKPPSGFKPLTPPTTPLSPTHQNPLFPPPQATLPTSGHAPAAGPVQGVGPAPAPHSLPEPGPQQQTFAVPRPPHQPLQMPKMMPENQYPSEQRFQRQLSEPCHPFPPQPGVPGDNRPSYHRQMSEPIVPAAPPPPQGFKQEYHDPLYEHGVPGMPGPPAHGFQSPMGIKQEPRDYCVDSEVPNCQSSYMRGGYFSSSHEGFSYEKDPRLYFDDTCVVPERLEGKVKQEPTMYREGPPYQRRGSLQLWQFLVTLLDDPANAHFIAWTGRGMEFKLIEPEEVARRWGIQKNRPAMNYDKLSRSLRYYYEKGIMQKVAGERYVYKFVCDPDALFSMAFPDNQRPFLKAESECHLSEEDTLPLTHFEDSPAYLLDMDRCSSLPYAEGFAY
Outline: as §1

SPIC = target: T8, SPIC (Homo sapiens, UniProt Q8N5J4 1-248)
T8 sequence: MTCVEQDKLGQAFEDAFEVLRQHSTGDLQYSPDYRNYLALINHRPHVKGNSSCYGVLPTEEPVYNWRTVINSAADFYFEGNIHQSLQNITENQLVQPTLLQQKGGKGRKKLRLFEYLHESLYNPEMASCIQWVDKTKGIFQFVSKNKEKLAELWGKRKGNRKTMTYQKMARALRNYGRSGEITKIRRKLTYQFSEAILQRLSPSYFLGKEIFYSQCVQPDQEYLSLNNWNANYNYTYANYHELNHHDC
Outline: as §1

ELF4 = ELF4 (Homo sapiens, UniProt Q99607 1-663)
Sequence of ELF4 (Q99607 whole entry): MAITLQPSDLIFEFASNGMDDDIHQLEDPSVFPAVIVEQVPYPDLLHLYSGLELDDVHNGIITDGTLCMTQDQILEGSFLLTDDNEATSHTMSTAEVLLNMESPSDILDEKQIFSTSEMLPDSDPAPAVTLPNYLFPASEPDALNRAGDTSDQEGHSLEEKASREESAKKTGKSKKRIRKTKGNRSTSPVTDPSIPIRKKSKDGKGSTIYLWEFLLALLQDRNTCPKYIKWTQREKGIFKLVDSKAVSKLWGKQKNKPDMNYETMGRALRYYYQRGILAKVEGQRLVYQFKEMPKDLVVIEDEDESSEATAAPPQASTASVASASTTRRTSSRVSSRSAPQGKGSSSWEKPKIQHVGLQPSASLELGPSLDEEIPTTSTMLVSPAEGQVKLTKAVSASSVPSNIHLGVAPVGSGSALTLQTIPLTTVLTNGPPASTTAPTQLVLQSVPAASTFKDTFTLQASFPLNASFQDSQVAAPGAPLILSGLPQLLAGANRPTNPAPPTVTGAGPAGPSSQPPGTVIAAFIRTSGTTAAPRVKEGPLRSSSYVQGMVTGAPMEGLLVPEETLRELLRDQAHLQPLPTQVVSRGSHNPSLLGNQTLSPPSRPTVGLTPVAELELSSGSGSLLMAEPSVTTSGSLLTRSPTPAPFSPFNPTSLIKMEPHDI
Outline: as §1

ELK4 = target: T9, ELK4 (Homo sapiens, UniProt P28324-2 1-405)
T9 sequence: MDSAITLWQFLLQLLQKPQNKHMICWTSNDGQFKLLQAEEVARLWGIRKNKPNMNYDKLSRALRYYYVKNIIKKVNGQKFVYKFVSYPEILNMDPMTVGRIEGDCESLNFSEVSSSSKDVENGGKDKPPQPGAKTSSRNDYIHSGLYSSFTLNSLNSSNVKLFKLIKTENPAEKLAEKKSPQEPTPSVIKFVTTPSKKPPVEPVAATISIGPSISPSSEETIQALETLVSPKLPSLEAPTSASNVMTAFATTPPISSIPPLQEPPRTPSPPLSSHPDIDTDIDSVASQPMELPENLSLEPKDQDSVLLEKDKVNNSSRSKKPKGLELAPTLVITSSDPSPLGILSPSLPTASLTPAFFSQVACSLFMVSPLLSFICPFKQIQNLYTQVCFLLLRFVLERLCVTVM
Outline: as §1

ETV2 = target: T10, ETV2 (Homo sapiens, UniProt O00321 1-342)
T10 sequence: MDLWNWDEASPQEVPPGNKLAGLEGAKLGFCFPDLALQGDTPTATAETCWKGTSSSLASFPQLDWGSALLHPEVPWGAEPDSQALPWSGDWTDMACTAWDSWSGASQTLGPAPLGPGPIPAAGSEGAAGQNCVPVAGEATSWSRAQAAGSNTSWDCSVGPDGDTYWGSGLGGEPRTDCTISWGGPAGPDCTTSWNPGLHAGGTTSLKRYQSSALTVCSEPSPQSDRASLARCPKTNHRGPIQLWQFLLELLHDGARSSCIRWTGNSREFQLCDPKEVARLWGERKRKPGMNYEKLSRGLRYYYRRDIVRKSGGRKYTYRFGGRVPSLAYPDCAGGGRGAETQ
Outline: as §1

ELF3 = target: T11, ELF3 (Homo sapiens, UniProt P78545 1-371)
T11 sequence: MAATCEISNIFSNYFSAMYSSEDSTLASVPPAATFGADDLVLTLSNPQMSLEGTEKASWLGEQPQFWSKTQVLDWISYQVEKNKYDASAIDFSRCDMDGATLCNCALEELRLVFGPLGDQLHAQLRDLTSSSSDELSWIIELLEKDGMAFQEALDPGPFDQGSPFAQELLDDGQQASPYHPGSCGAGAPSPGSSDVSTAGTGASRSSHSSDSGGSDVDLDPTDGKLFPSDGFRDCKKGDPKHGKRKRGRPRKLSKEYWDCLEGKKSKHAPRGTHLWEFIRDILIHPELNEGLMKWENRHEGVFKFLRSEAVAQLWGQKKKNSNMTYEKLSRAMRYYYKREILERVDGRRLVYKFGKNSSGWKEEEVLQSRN
Outline: as §1

ETV1 = ETV1 (Homo sapiens, UniProt P50549 1-477)
Sequence of ETV1 (P50549 whole entry): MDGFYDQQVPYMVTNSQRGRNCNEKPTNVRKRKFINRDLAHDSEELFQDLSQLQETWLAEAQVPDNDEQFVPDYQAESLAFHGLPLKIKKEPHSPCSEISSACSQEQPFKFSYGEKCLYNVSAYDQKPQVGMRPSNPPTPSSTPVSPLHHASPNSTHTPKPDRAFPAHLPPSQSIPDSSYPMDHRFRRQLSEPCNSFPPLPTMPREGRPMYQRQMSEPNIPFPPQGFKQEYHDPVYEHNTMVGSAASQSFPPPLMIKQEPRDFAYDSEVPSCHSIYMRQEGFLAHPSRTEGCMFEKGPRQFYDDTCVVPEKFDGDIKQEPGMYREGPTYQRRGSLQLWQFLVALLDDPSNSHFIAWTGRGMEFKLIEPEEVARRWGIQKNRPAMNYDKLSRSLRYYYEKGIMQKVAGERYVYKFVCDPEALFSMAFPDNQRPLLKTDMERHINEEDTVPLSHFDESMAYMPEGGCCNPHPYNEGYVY
Outline: as §1

TGAACC
binding signal (FLI1): 1.17 fold enrichment (6-mer frequency, TF over GST control)
binding signal (ELK1): 1.25 fold enrichment (6-mer frequency, TF over GST control)
binding signal (GABPA): 1.17 fold enrichment (6-mer frequency, TF over GST control)
binding signal (ERG): 1.1 fold enrichment (6-mer frequency, TF over GST control)
binding signal (ELF1): 1.15 fold enrichment (6-mer frequency, TF over GST control)
binding signal (EHF): 1.16 fold enrichment (6-mer frequency, TF over GST control)
binding signal (SPI1): 1.15 fold enrichment (6-mer frequency, TF over GST control)
binding signal (SPIB): 1.15 fold enrichment (6-mer frequency, TF over GST control)
binding signal (ELK3): 1.12 fold enrichment (6-mer frequency, TF over GST control)
binding signal (FEV): 1.12 fold enrichment (6-mer frequency, TF over GST control)
binding signal (ETV5): 1.21 fold enrichment (6-mer frequency, TF over GST control)
binding signal (SPIC): 1.1 fold enrichment (6-mer frequency, TF over GST control)
binding signal (ELF4): 1.15 fold enrichment (6-mer frequency, TF over GST control)
binding signal (ELK4): 1.19 fold enrichment (6-mer frequency, TF over GST control)
binding signal (ETV2): 1.01 fold enrichment (6-mer frequency, TF over GST control)
binding signal (ELF3): 1.12 fold enrichment (6-mer frequency, TF over GST control)
binding signal (ETV1): 1.2 fold enrichment (6-mer frequency, TF over GST control)
